# Screening results (PubChem BioAssay)
# HTR5A inv ctr – HTR5A inverse agonists in luminescence cell assay, primary screen, counter-screen for OPRM1-OPRD1 heterodimer inverse agonist project, full-deck HTS; 5-hydroxytryptamine receptor 5A (Homo sapiens), P47898; 340,000 tested, 0.083% active; inhibition, % at 9.3 µM; AID 504634, 2011; HTR5A cell line, inverse agonism; in the data active means inhibition mostly above about 23%, no sharp cut-off; inactive means mostly below about 18%;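 further: 0% = cells with DMSO and 100% = no-cell wells with DMSO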
# OPRM1-OPRD1 ag – agonists of OPRM1-OPRD1 heterodimerization, primary screen, cell-based, luminescence. cells. activation, % at 9.3 µM. 340,000 tested, 0.3% active; in the data active means activation above about 18%;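 further: 0% = vehicle-treated cells and 100% = reference agonist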
# Target sequence (P35372 whole entry, looked up): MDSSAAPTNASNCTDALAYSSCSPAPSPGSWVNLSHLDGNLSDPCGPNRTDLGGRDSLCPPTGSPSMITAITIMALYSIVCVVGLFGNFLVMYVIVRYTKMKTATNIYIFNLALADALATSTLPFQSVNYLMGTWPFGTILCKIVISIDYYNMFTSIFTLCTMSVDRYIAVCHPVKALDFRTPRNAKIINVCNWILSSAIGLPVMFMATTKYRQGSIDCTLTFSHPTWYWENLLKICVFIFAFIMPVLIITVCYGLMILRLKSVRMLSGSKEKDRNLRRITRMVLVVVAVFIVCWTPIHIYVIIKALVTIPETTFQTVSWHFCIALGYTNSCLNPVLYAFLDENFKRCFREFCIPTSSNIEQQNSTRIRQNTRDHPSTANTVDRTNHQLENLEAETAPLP
# Target sequence (P41143 whole entry, looked up): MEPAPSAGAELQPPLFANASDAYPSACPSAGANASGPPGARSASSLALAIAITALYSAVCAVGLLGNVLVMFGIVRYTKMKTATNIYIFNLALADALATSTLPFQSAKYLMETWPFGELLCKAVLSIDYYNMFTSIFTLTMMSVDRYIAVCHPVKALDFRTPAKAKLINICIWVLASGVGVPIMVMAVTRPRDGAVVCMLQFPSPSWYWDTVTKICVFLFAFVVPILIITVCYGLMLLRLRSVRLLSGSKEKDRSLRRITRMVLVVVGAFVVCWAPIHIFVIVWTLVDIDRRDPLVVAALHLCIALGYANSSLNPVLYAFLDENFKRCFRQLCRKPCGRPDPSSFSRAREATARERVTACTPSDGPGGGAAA
# MOR-DOR inv ag – inverse agonists of MOR-DOR heterodimerization, primary screen, cell-based, luminescence | Mu-type opioid receptor (Homo sapiens) + Delta-type opioid receptor (Homo sapiens), … | cell-based MOR-DOR heterodimer luminescence, inverse agonism | inhibition, % at 9.3 µM | 340,000 tested, 0.21% active; in the data active means inhibition above about 22%, passing the limit was not always enough;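 further: 0% = cells with DMSO and 100% = wells without cells with DMSO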
# bovine MsrA act – bovine MsrA enzyme activators, primary screen, biochemical, absorbance, HTS. Methionine sulfoxide reductase A (Bos taurus). purified bovine MsrA, absorbance read-out. activation, % at 10.6 µM. 360,000 tested, 0.3% active. AID 602163, 2012; in the data active means activation above about 7.5%;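 further: 0% = vehicle and 100% = reference activator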
# HTR5A ag ctr – HTR5A agonists in luminescence cell assay, primary screen, counter-screen for OPRM1-OPRD1 heterodimer agonist project, full-deck HTS. 5-hydroxytryptamine receptor 5A (Homo sapiens), P47898. cell-based. activation, % at 9.3 µM. 340,000 tested, 0.61% active; in the data active means activation mostly above about 9.5%, no sharp cut-off; inactive means mostly below about 7.6%;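 further: 0% = cells with vehicle only and 100% = reference agonist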
# MsrA inhibitor – bovine MsrA enzyme inhibitors, primary screen, biochemical, absorbance, HTS | Methionine sulfoxide reductase A (Bos taurus) | purified bovine MsrA, absorbance read-out | inhibition, % at 15.5 µM | 360,000 tested, 0.75% active | AID 651718, 2012;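 further: 0% = vehicle wells with enzyme and 100% = reference inhibitor wells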
# MsrA inh confirm – bovine MsrA inhibitors, retest, confirmation, biochemical, absorbance, HTS. inhibition, % at 15.5 µM. 2,300 tested, 41% active. shares compounds with MsrA inhibitor. purified bovine MsrA, absorbance read-out;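 further: coupled to thioredoxin reductase with NADPH and selenocystamine and DMSO as substrate; 0% = vehicle only and 100% = full effect of reference inhibitor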
# The depositor's hits bear a star; x = not tested or not shown. Sampled rows, rich in hits. Any-hit rate of the full collection: about 1.9%. Unless noted, no stated cut-off is given here; in the data, active means inhibition above about 4.5%; inactive means the rest.
SMILES,HTR5A inv ctr,OPRM1-OPRD1 ag,MOR-DOR inv ag,bovine MsrA act,HTR5A ag ctr,MsrA inhibitor,MsrA inh confirm
Cc1cc(=O)[nH]c(N/N=C/C=C/c2ccccc2)n1,-8,-2,16,-8,2,11*,4
O=C(N/N=C/c1ccncc1)c1cc2ccccc2o1,11,2,-12,-3,1,5.8*,4
Nc1ncnc(NCc2ccccc2)c1[N+](=O)[O-],1,0,-1,-10,0,4.9*,2
COc1cccc(CNC(=O)[C@H]2CCCN2C(=O)[C@H]2CCCN2C(=O)c2ccc(OC(F)(F)F)cc2)c1,x,x,x,x,x,0,x
O=C(c1cnccn1)N1CCCC(N2CCN(c3cccc(Cl)c3)CC2)C1 (stereo not given),-2,-2,13,-3,-2,0,x
COc1cccc(-c2nc(N3CCCC3)c3ccccc3n2)c1O,-1,-1,6,-7,0,1,x
COc1ccc(C2Nc3ccccc3C(=O)N2Cc2ccco2)cc1COc1ccccc1F (stereo not given),-13,5,-25,-4,5,1,x
O=C(N/N=C\C=C\c1ccc2c(c1)OCO2)c1cccnc1,-1,1,-4,-15,3,8.0*,5.7*
N#Cc1c(SCC(=O)O)nc(N2CCOCC2)c2c1CCCC2,3,-3,14,-5,-1,2,x
O=C(COC(=O)COc1ccc(Cl)cc1)Nc1ccc(F)c([N+](=O)[O-])c1,-3,7,-36,-4,1,-1,x
CC(C)CCOc1ccc(/C=N/N2C(=O)CSC2=S)cc1,-4,-2,10,2,-1,0,x
CCCOc1ccc(/C=C2\SC(=S)N(CC3CCCO3)C2=O)cc1 (stereo not given),15,-2,10,-1,0,0,x
O=C(CCN1C(=O)S/C(=C\c2ccc(F)cc2)C1=O)Nc1ccc(C(=O)O)c(O)c1,-12,0,-1,-14,3,4,x
N#Cc1cc([N+](=O)[O-])cnc1NCC(O)CO (stereo not given),-21,-3,17,-4,9,5.4*,5
CC(=O)C1=C(C)N(CC(C)C)C(=S)NC1c1ccc(Br)cc1 (stereo not given),x,x,x,x,x,1,x
CCCN1C(=O)c2[nH]nc(-c3ccccc3)c2C1c1ccc(C)cc1 (stereo not given),x,x,x,x,x,0,x
COc1ccc(CN2C(=O)C(C)Nc3ncnc(N4CCOCC4)c32)cc1 (stereo not given),22,-1,4,-1,-1,0,x
CCN1CCc2c(sc(NC(=O)Cc3ccccc3)c2C(N)=O)C1,-2,-3,14,-4,2,1,x
Cc1nonc1C1CCCN1Cc1cn[nH]c1-c1ccc(-c2ccccc2)cc1 (stereo not given),19,4,-21,-5,-1,29*,22*
CCOc1ccc(C(=O)N/N=C/c2ccc(-c3ccc(S(=O)(=O)Nc4ncccn4)cc3)o2)cc1,-19,-2,9,-6,0,6.0*,4.9*
CSCc1c(C(=O)N2CCCc3ccccc32)oc2ccccc12,11,4,-17,-3,-5,8.4*,0
O=C(NCc1ccccc1)c1ccc(=O)oc1,-16,-3,14,-11,-2,7.5*,6.2*
CCc1cc(C(=O)OCC(=O)NCCc2ccccc2)sc1C,x,x,x,-6,x,0,x
CC1CCC2(CC1)NC(=O)N(CC(=O)NCCc1c[nH]c3ccccc13)C2=O (stereo not given),12,-1,3,-3,-3,2,x
O=C(O)c1ccc(/C=C/C(=O)c2ccc3c(c2)OCCCO3)cc1,11,-2,8,-5,-4,6.5*,2
SMILES,HTR5A inv ctr,OPRM1-OPRD1 ag,MOR-DOR inv ag,bovine MsrA act,HTR5A ag ctr,MsrA inhibitor,MsrA inh confirm
C/C(=N\Nc1ccc(S(N)(=O)=O)cc1[N+](=O)[O-])c1cccnc1,-10,3,-19,-6,4,11*,10*
CCOC(=O)N1CCN(C(=O)C[C@H]2C[C@@]3(C(=O)OC)C(=C[C@H](C(C)(C)C)O[C@@H]3C)N(CCC3=CCCCC3)C2=O)CC1,x,x,x,x,x,0,x
Nc1c(C=C2C=CC(=O)C=C2)c(=O)nc2sc(CC(=O)N3CCCC3)nn12,11,-1,5,-2,-3,4.7*,0
CN(C)c1ccc(/C=N/NC(=O)CNC(=O)c2ccncc2)cc1,11,-2,9,-7,-4,5.1*,5.1*
Cc1cc(Oc2cccnc2)ccc1NC(=O)Cc1cn(C)c2ccccc12,x,x,x,x,x,0,x
CCCc1nc(SCC(=O)O)c2sc(=S)n(-c3ccccc3)c2n1,7,-1,5,-1,-2,4.7*,4.8*
COc1ccc(/C=N/N=C2\SC(CC(=O)O)C(=O)N2c2ccccc2)c(OC)c1 (stereo not given),-15,-4,20,-6,6,4.7*,6.1*
COC(=O)c1c(N)[nH]c(C(=O)c2ccccc2)c1-c1ccc(Br)cc1,x,x,x,-2,x,0,x
COC(=O)N1C[C@H](OC(=S)Nc2ccc(OC)cc2OC)[C@H]2C[C@@H]1c1ccccc1O2,x,x,x,x,x,-1,x
COc1ccc2nc(Nc3ccc4c(c3)OCO4)sc2c1,-30,2,-10,-3,4,1,x
O=[N+]([O-])c1cc([N+](=O)[O-])c(N2CCOCC2)cc1NCc1ccccc1,-21,-2,12,-2,3,36*,36*
Nc1[nH]c(C(=O)c2ccccc2)c(-c2cccc(C(F)(F)F)c2)c1C(=O)NCCc1c[nH]c2ccccc12,x,x,x,x,x,0,x
CCCNC(=O)COC(=O)/C=C/c1ccc(C)o1,22,1,-2,-2,-9,5.8*,5.5*
COc1cc(/C=N/NC(=O)c2cc(-c3ccco3)nc3ccccc23)cc(OC)c1O,-28,-2,12,-7,5,4.7*,3
O=c1[nH]c(=S)c2c(n1-c1ccccc1)CCC2,-13,-3,15,-6,5,5.8*,3
CSc1ccc(/C=N/NC(=O)c2ccccc2Cl)cc1,13,-3,13,-8,-5,5.8*,4
CCOC(=O)c1cccc(NC(=O)c2cccnc2)c1,10,-1,6,-9,2,-1,x
CC1CN(c2ncc(/C=N/NC(=O)c3ccccc3O)s2)CC(C)O1 (stereo not given),7,-2,10,-5,-2,6.4*,5.7*
CCN1/C(=C/C(C)=O)Sc2ccc(OC)cc21,-13,-2,15,-4,-3,5.5*,4
NC(N)=NC1=NC(=O)/C(=C/c2ccccc2-n2cccn2)S1,0,-1,4,-6,0,5.3*,2
CCOC(=O)/C(C#N)=C1/C=CNC(=O)N1,25,-2,9,-10,2,4.7*,3
